From PubChem BioAssay
Compounds with a hit are over-represented: about 3.2% of the library has one in this group of screens.
MsrA inhibitor: inhibits bovine methionine sulfoxide reductase A | purified bovine MsrA, absorbance read-out | inhibition, % at 15.5 µM | 360,000 tested, 0.75% active | AID 651718; in the data active means inhibition above about 4.5%
PG9 binder: PG9 antibody binding by small molecule; TR-FRET gp120-PG9 antibody binding; inhibition, % at 6.7 µM; 360,000 tested, 0.43% active; in the data active means inhibition above about 8.5%
rCAG binder: r(CAG) repeat RNA binding. TO-PRO-1 dye displacement fluorescence. inhibition, % at 3 µM. 370,000 tested, 1.3% active;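 active means inhibition above the plate cutoff, the mean of all test compounds on that plate plus 3 SD, cut at about 35% in these data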;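 further: higher means more dye released from RNA so lower well fluorescence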
MsrA act: bovine methionine sulfoxide reductase A activation; 360,000 tested, 0.3% active; purified bovine MsrA, absorbance read-out; activation, % at 10.6 µM; AID 602163; in the data active means activation above about 7.5%
HGIII-sPLA2 inh: Inhibits HGIII-sPLA2 liposome hydrolysis, primary screen. Q9NZ20. QFRET BODIPY PC-A2 liposome hydrolysis, fluorescence. inhibition, % at 12.2 µM. 370,000 tested, 0.56% active;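 active means inhibition above mean plus 3 SD of compounds lying within the high and low control bounds, cut at about 19% in these data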
Target sequence (Q9NZ20 whole entry, looked up): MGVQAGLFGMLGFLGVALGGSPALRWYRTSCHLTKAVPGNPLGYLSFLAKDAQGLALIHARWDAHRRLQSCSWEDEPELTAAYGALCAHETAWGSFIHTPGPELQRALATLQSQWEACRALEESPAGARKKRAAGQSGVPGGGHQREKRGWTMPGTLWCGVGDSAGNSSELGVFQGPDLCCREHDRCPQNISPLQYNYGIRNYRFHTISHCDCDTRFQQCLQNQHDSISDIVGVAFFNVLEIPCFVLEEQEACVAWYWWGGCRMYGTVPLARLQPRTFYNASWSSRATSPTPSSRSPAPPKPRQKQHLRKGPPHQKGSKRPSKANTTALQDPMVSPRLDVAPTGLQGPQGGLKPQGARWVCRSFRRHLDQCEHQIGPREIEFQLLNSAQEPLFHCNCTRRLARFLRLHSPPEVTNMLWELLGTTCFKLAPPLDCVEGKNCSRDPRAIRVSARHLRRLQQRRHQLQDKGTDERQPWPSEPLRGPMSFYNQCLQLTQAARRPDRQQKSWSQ
sPLA2 confirm: human GIII-sPLA2 inhibition, confirmation; shares compounds with HGIII-sPLA2 inh; 2,000 tested, 34% active; recombinant hGIII-sPLA2, BODIPY PC-A2 QFRET fluorescence; AID 743280; inhibition, % at 12.2 µM;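 active means mean inhibition across triplicates above the hit cutoff set in the earlier primary screen, cut at about 19% in these data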
535nm interf: optically interferes with 535nm fluorescence in sPLA2 counter-screen; shares compounds with HGIII-sPLA2 inh; BODIPY FL product fluorescence interference, QFRET; inhibition, % at 12.2 µM; 2,000 tested, 8.5% active; AID 743282;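 active means average inhibition above the solvent-only control mean plus 3 SD, cut at about 6% in these data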
Each line names hits and unclear results; the compound was inactive in the other large screens (follow-up assays come after a bar, where shown).

CN(CCCOC(=O)c1occ2ccccc12)C1CN(Cc2cn(Cc3ccccc3Cl)nn2)S(=O)(=O)C1 (stereo not given)	none (no result: MsrA inhibitor, PG9 binder, MsrA act)
COc1cc(C(=O)NNC(=S)NC(=O)c2ccccc2C)cc(OC)c1OC	HGIII-sPLA2 inh 26.1 | sPLA2 confirm 25.0 | 535nm interf inactive
CC(=O)Oc1cccc(C(=O)Nc2c[nH]c(=O)[nH]c2=O)c1	none
O=C(NC1CCCCN(Cc2cccc(Cl)c2)C1=O)c1ccccc1 (stereo not given)	none (no result: MsrA inhibitor, PG9 binder, MsrA act)
Cc1ccc(NC(=O)/C=C\C(=O)O)c([N+](=O)[O-])c1	HGIII-sPLA2 inh 21 | sPLA2 confirm inactive | 535nm interf inactive
COc1ccc(/C=C/c2c(-c3ccc(OC)cc3)sc3ccc(N4CCOCC4)cc23)cc1	none (no result: MsrA inhibitor, PG9 binder, rCAG binder, HGIII-sPLA2 inh)
Fc1ccc2nc(Nc3nc4cc5c(cc4s3)OCCO5)sc2c1	HGIII-sPLA2 inh 23.9 | sPLA2 confirm inactive | 535nm interf 6.5
CC12CCCC[C@@H]1CCC1C2CCC2(C)C1CC[C@@]2(O)CNCCO (stereo not given in full)	HGIII-sPLA2 inh 25 | sPLA2 confirm inactive | 535nm interf inactive
NC(=O)c1c(N)[nH]c(C(=O)c2ccccc2)c1-c1ccccc1C(F)(F)F	none (no result: MsrA inhibitor, PG9 binder, rCAG binder, MsrA act)
N#CC1=C(c2ccccc2)/C(=C/c2ccccc2)OC1=O	none
Cc1ccc(Cn2cc(CN(C(C)(C)C)S(=O)(=O)c3ccc(F)cc3Br)nn2)cc1	none (no result: MsrA inhibitor, PG9 binder, MsrA act)
O=C(C1=NN[C@@H]2C(=O)N(c3cccc(F)c3)C(=O)[C@H]12)C(c1ccccc1)c1ccccc1	none
C[C@@H]1Cc2c(O)c(O)cc(O)c2C(=O)O1	none (no result: MsrA inhibitor, PG9 binder, rCAG binder, HGIII-sPLA2 inh)
COC(=O)C1CN(Cc2ccc(F)cc2)CCS(=O)(=O)N1Cc1ccc(OC)cc1 (stereo not given)	none (no result: MsrA inhibitor, PG9 binder, MsrA act)
O=C(Nc1ccccc1)c1cn(CCBr)cn1	HGIII-sPLA2 inh 20 | sPLA2 confirm inactive | 535nm interf inactive
CSc1n[nH]c(=O)n1-c1cccc(Cl)c1	HGIII-sPLA2 inh 19.7 | sPLA2 confirm inactive | 535nm interf inactive
CCCN1C(=O)/C(=C2/C=Cc3ccccc3N2CC)SC1=S	HGIII-sPLA2 inh 21.2 | sPLA2 confirm 50.7 | 535nm interf 13.3
CC[C@H](C)[C@@H](CN[C@H](C)CNC)NCCC(c1ccccc1)c1ccccc1	HGIII-sPLA2 inh 26 | sPLA2 confirm inactive | 535nm interf inactive
O=C(NNC(=S)Nc1ccc(F)cc1)c1ccccc1OC(F)F	HGIII-sPLA2 inh 21.1 | sPLA2 confirm 26.3 | 535nm interf inactive
COc1cccc(-c2csc(NNC(=O)c3cccs3)n2)c1	HGIII-sPLA2 inh 23 | sPLA2 confirm 45 | 535nm interf 7.3
N#CCC[C@H]1CC[C@]2(CCCN(Cc3ccc(Br)cc3)C2)O1	none (no result: MsrA inhibitor, PG9 binder, MsrA act)
Cn1c(O)c(C2=c3ccccc3=NC2=O)[nH]c1=S	none
COc1ccc(/C=C/C(=O)NC(=S)NNC(=O)c2ccco2)cc1OC	HGIII-sPLA2 inh 20.1 | sPLA2 confirm 25.3 | 535nm interf inactive
CCOC(=O)[C@H]1[C@H]2COc3cc(OC)ccc3[C@@H]2N2C(=O)c3cc(OC)c(OC)cc3NC(=O)[C@@]12C	HGIII-sPLA2 inh 22 | sPLA2 confirm inactive | 535nm interf inactive
Cc1ccccc1C(=O)NNC(=O)c1cc(N)cc([N+](=O)[O-])c1	none
COC(=O)C[C@H]1CC[C@H]2[C@H](COc3ccc(NS(=O)(=O)c4cccc(OC)c4)cc3C(=O)N2C)O1	none (no result: MsrA inhibitor, PG9 binder, MsrA act)
COC(=O)c1cc2c(c3c4cc(F)ccc4n(S(=O)(=O)c4ccc(C)cc4)c13)C(=O)N(Cc1ccc(N(C)C)cc1)C2	none (no result: MsrA act)
Cc1ccc(/C(N)=N/OC(=O)CCc2ccccc2)cc1	HGIII-sPLA2 inh 19.6 | sPLA2 confirm inactive | 535nm interf inactive
CCOc1ccc(NC(=O)COC(=O)C23CC4CC(CC(C4)C2)C3)c([N+](=O)[O-])c1	HGIII-sPLA2 inh 21 | sPLA2 confirm inactive | 535nm interf inactive
Oc1ccc2c(c1)oc1cc(O)ccc12	none
C[C@@H]1OC(C2CCCCC2)N(C)[C@H]2C[C@H]3c4[nH]c5cccc(-c6cccc(F)c6)c5c4CCN3C(=O)[C@@H]12 (stereo not given in full)	none (no result: MsrA inhibitor, PG9 binder, MsrA act)
COc1cc(C(=O)NC(=S)NNC(=O)c2cnccn2)cc(OC)c1OC	HGIII-sPLA2 inh 21.2 | sPLA2 confirm inactive | 535nm interf inactive
Cc1cc(C)c(C(O)c2ncc(-c3ccccc3Cl)[nH]2)c(C)c1 (stereo not given)	none
COc1ccc(C)cc1NCc1cc(=O)oc2cc(-c3ccccc3)c(O)cc12	none
CCN(CC)C(=O)CC[C@@H]1CC[C@]2(CCCN(Cc3cccc4ccccc34)C2)O1	none (no result: MsrA inhibitor, PG9 binder, MsrA act)
